Molecules are shown by their SMILES. Counter-ions that a name gives are not always drawn.
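Note: purified Escherichia coli-expressed rice kinase domain construct.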

One test deals with LOC_OS05G28520-cb001. Put plainly: thermal shift delta Tm vs DMSO control; higher = stronger stabilization (binding). The conditions noted are these: 12.5 µM; protein concentration 2 µM. The procedure, abridged: (§1)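 Heating from 25°C to 95°C at 0.05°C/s, fluorescence was recorded for 19.5 μl wells of 2 μM E. coli-expressed, purified rice kinase domain in 100 mM potassium phosphate pH 7.5, 150 mM NaCl, 10% glycerol and 5 × SYPRO Orange with compound in DMSO. Boltzmann fits gave melting temperatures for this differential scanning fluorimetry assay. The shift reported is the mean of three replicates against the DMSO-only protein.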
For the molecule `Cc1cc(NC(=O)c2cccc(NC(=O)/C=C/CN(C)C)c2)ccc1Nc1nccc(-c2cccnc2)n1`, the “thermal shift delta Tm” value amounted to 1.08 °C.
`Nc1nccc(Oc2ccc(NC(=O)c3c[nH]cc(-c4ccc(F)cc4)c3=O)cc2F)c1Cl`: the “thermal shift delta Tm” value was 0.3 °C.
On to `COc1ccc(/C=C/C(=O)C2(C(=O)/C=C/c3ccc(OC)c(OC)c3)CCCCC2)cc1OC`, for which the “thermal shift delta Tm” value was determined as 0.12 °C.
Take `CC(C)CC(=O)Nc1n[nH]c2c1CN(C(=O)C1CCN(C)CC1)C2(C)C`: the “thermal shift delta Tm” value was 0.19 °C.

The subject of another test is LOC_OS05G30820-cb001. The description is as above. The settings on record: 12.5 µM; protein concentration 2 µM. The procedure, abridged: as §1
For `CCn1c(=O)c(-c2ccc(-c3cncs3)cc2Cl)cc2cnc(Nc3ccc(N4CCN(C)CC4)cc3)nc21`, the “thermal shift delta Tm” value was found to be 0.51 °C.
For `CNC(=O)c1cccc(-c2ccc3c(N4CCOC[C@@H]4C)nc(N4CCOC[C@@H]4C)nc3n2)c1` [Vistusertib (AZD2014)], the “thermal shift delta Tm” value was 0.67 °C.
Regarding `CC(C)S(=O)(=O)c1ccc2nccc(Nc3ccc4scnc4c3)c2c1`, the “thermal shift delta Tm” value is -0.04 °C.
Turning to `Cn1cc(-c2ccc3ncc(Cc4ccc5ncccc5c4)n3n2)cn1`, the “thermal shift delta Tm” value came out at 0.48 °C.
For `N#Cc1ccc2ncnc(NCCc3ccccc3)c2c1` [Senexin A], the “thermal shift delta Tm” value is 0.16 °C.
The same measure, in the same setting: the result for `O=C1NC(=O)/C(=C/c2ccc3nccc(-c4ccncc4)c3c2)S1` reads 0.15 °C; that for `Cn1cnc2c(F)c(Nc3ccc(Br)cc3F)c(C(=O)NOCCO)cc21`, 0.44 °C.
The same measure, in the same setting: under `Cc1cc(Nc2ncc(Cl)c(Nc3ccccc3S(=O)(=O)C(C)C)n2)c(OC(C)C)cc1C1CCNCC1` [Ceritinib (LDK378)] stands 0.63 °C.
As to `Cc1nc2ccc(-n3ncc(C(=O)c4cc5ccccc5[nH]4)c3N)cc2[nH]1`, the “thermal shift delta Tm” value stood at 0.59 °C.
As to `C=C[C@@](C)(/C=C/c1ccc(O)cc1)CCC=C(C)C` [Bakuchiol], the “thermal shift delta Tm” value came to 0.04 °C.
On to `C=CC(=O)Nc1cccc(Nc2nc(Nc3ccc(N4CCN(C(C)=O)CC4)cc3OC)ncc2C(F)(F)F)c1` [Rociletinib (CO-1686, AVL-301)], for which the “thermal shift delta Tm” value amounted to 0.73 °C.
In the case of `CCCS(=O)(=O)Nc1ccc(F)c(C(=O)c2c[nH]c3ncc(-c4ccc(Cl)cc4)cc23)c1F` [Vemurafenib (PLX4032, RG7204)], the “thermal shift delta Tm” value came to 0.58 °C.
Take `COc1cc(OC)c(C=C2C(=O)Nc3ccccc32)c(OC)c1`: the “thermal shift delta Tm” value turned out to be 0.46 °C.
Consider `CCN(CC)CCCC(C)Nc1nc(C)cc(Nc2ccc3nc(C)cc(N)c3c2)n1` (stereo not given), for which the “thermal shift delta Tm” value worked out at 0.63 °C.
Regarding `CN1CC(O)C2=C/C(=N/NC(N)=O)C(=O)C=C21` (stereo not given) [Carbazochrome], the “thermal shift delta Tm” value stood at 0.11 °C.
Take `Cc1cc(Nc2cc(N3CCN(C)CC3)nc(/C=C/c3ccccc3)n2)n[nH]1`: the “thermal shift delta Tm” value was 1.8 °C.
On the same count and under the same terms, under `Cc1ccc(NC(=O)Nc2cc(C(F)(F)F)ccc2F)cc1Nc1ccc2c(c1)NC(=O)/C2=C\c1ccc[nH]1` stands 0.73 °C; under `CO[C@H]1C[C@@H]2CC[C@@H](C)[C@@](O)(O2)C(=O)C(=O)N2CCCC[C@H]2C(=O)O[C@H]([C@H](C)C[C@@H]2CC[C@@H](O)[C@H](OC)C2)CC(=O)[C@H](C)/C=C(\C)[C@@H](O)[C@@H](OC)C(=O)[C@H](C)C[C@H](C)/C=C/C=C/C=C/1C` [Rapamycin (Sirolimus)], 0.5 °C.
Take `C[S+]([O-])c1ccc(-c2nc(-c3ccc(F)cc3)c(-c3ccncc3)[nH]2)cc1` (stereo not given): the “thermal shift delta Tm” value is 0.6 °C.
Take `CO[C@H]1CC[C@H](N2C(=O)CNc3ncc(-c4ccc(C(C)(C)O)nc4)nc32)CC1`: the “thermal shift delta Tm” value was determined as 0.29 °C.
As for `O=C(Nc1ccccc1C(=O)NC1CCCCNC1=O)c1cc2ccccc2s1` (stereo not given), the “thermal shift delta Tm” value was 0.1 °C.
Take `CCN1CCN(Cc2ccc(-c3cc4c(N[C@H](C)c5ccccc5)ncnc4[nH]3)cc2)CC1`: the “thermal shift delta Tm” value was determined as 0.48 °C.
Turning to `Cc1cnc(NC(=O)Nc2cc(Br)c(C)cc2OC[C@@H]2CNCCO2)cn1`, the “thermal shift delta Tm” value turned out to be 0.41 °C.
Same read-out and setting: the result for `Cc1ccc(NC(=O)c2ccc(CN3CCN(C)CC3)cc2)cc1Nc1nccc(-c2cccnc2)n1` [Imatinib Mesylate (STI571)] reads 0.32 °C; that for `NC(=O)c1ccc(N(C(N)=O)c2c(F)cccc2F)nc1-c1ccc(F)cc1F`, 0.41 °C.
`Cc1nc(-c2cn3c(n2)-c2ccc(-c4cnn(C(C)(C)C(N)=O)c4)cc2OCC3)n(C(C)C)n1` [Taselisib (GDC 0032)]: the “thermal shift delta Tm” value turned out to be 0.59 °C.
The same measure, in the same setting: under `COc1cc(N2CCC(N(C)C)CC2)ccc1Nc1ncc(Cl)c(Nc2ccccc2P(C)(C)=O)n1` stands 1.4 °C.
For the molecule `COc1cc2c(Nc3ccc(NC(=O)c4ccccc4)cc3)ncnc2cc1OCCCN1CCOCC1`, the “thermal shift delta Tm” value came out at 0.36 °C.
The same measure, in the same setting: under `CNC(=O)c1cc(Oc2ccc(NC(=O)Nc3cc(C(C)(C)C)nn3-c3ccc4ncccc4c3)c(F)c2)ccn1` [Rebastinib (DCC-2036)] stands 1.05 °C; under `CC(C)(CO)n1cc(C(=O)c2cncc(NC(=O)Cc3ccc(Cl)cn3)c2)c2cnc(N)nc21`, 0.02 °C; under `CS(=O)(=O)N1CCN(Cc2cc3nc(-c4cccc5[nH]ncc45)nc(N4CCOCC4)c3s2)CC1` [Pictilisib (GDC-0941)], 0.36 °C.

The values are drawn from the supplement of paper PMC9694430.
